Most compounds without a hit are left out; they make up all but 5% or so of the library.
CHT inh = inhibits the human high affinity choline transporter | CHT-expressing cells, membrane potential dye, choline response; active compounds read low | Q9GZV3 | B-score at 10 µM | 0.86% of 310,000 active | AID 488975;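 active means B-score over 3 SD under the library average, and starting fluorescence ratio not unusually high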;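 further: choline stimulus applied at its EC90 after an EC20 pre-addition; B-score computed on integrated fluorescence ratio after choline addition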
AI-2 QS mod = modulators of Vibrio harveyi AI-2 quorum sensing system; Vibrio harveyi JMH597 AI-2 luminescence/OD600 ratio, 9 h; active compounds read low; strain lacks LuxN and CqsS sensors; 0 = neutral-control median; 0.4% of 300,000 active; AID 2094; activity change, % at 7.5 µM; in the data active means activity change below about -75%, passing the limit was not always enough;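 further: luminescence divided by OD600 gain over 9 h not by final OD600 alone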
CHT allo act = human CHT allosteric activation. Q9GZV3. CHT-expressing cells, membrane potential dye, choline EC20; active compounds read high; LV-AA mutant CHT in HEK293 cells. B-score at 10 µM. 0.49% of 310,000 active;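 active means initial fluorescence not abnormally high and integrated response B-score, plate-corrected, over 3 SD above library mean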
ALR inh = human ALR oxidase inhibition via reduced H2O2. P55789. purified ALR, DTT oxidation, H2O2 HRP-luminol luminescence. inhibition, % (concentration not given with the values). 3.8% of 290,000 active. AID 485317;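 active means mean replicate inhibition above about 79%, with every replicate also reaching it, limit read from the data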
PREPL inhibitor = inhibits the human prolyl oligopeptidase-like enzyme | inhibition, % at 5.96 µM | AID 2751 | Q4J6C6 | 0.68% of 320,000 active | recombinant PREPL, fluorescence polarization activity-based probe; in the data active means inhibition above about 43%;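 further: 0% = enzyme with DMSO and 100% = wells lacking enzyme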
Target sequence (Q4J6C6 whole entry, looked up): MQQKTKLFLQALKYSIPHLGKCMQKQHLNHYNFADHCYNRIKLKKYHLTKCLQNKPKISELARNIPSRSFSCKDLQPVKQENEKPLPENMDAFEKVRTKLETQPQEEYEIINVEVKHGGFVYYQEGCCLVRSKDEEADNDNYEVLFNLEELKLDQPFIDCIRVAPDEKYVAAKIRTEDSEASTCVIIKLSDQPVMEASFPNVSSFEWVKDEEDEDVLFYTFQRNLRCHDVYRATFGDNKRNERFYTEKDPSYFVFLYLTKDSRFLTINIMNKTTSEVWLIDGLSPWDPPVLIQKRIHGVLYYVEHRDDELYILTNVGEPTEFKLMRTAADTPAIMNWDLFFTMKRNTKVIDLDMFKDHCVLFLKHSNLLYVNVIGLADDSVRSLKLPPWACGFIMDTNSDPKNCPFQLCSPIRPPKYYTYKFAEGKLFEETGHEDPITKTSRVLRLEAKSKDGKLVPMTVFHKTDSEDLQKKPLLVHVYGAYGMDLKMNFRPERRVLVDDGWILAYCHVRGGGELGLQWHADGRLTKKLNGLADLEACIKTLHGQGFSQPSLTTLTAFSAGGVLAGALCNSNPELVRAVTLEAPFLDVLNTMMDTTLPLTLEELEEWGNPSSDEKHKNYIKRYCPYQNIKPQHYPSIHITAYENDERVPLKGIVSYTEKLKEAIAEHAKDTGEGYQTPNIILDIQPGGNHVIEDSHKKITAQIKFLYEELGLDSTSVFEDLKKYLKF
Numbers without * were called inactive; i = inactive; . = not tested or not shown.

SMILES	CHT inh	AI-2 QS mod	CHT allo act	ALR inh	PREPL inhibitor
CSc1ccc(C=NNc2ccc(S(=O)(=O)Nc3ccccc3C(=O)O)cc2[N+](=O)[O-])cc1	.	.	.	7	43
C=CCn1c(SCc2c(F)c(F)c(F)c(F)c2F)nc(O)cc1=O	i	10	i	99*	-2
CC(=O)Oc1ccc(C(=O)OCC(=O)c2c(N)n(C)c(=O)n(C)c2=O)cc1OC(C)=O	i	5	i	99*	-12
NS(=O)(=O)c1ccc(CCNc2nc(CN3CCOCC3)nc3sc4c(c23)CCC4)cc1	i	16	i	-1	15
COc1ccc(Br)cc1CNc1ccc(O)cc1	i	.	i	98*	16
Cn1c(/C(C#N)=C/c2ccncc2)nc2ccccc21	i	20	i	3	5
COc1ccccc1NS(=O)(=O)c1cc(C(=O)N2CCN(C/C=C/c3ccccc3)CC2)ccc1C	i	10	i	-6	41
Cc1cc(=O)oc2cc(OCC3CC(c4ccc(Br)cc4)=NO3)ccc12 (centres undefined)	i	.	i	-6	-19
COc1ccc(N2CCN(CCCn3c(=S)[nH]c4ccccc4c3=O)CC2)cc1	i	23	i	95*	13
Cc1ccc(Nc2nnc(SCC(=O)NC(Cc3c[nH]c4ccccc34)C(=O)O)s2)cc1 (centres undefined)	i	78	i	94*	8
COc1cc(/C=N/N2CCCCC2)cc([N+](=O)[O-])c1O	i	30	i	98*	1
O=C(O)CCCSc1nccn1-c1ccccc1	i	0	i	1	3
Cc1ccc2nc(SCC(=O)Nc3cccc(Cl)c3)nc(=O)n2c1	i	29	i	97*	-2
C/C(=N\O)C(=O)Nc1ccccc1	i	8	i	-11	10
CCOC(=O)c1sc(NC(=O)CCN2CCCCCC2)c(C(=O)OCC)c1C	i	4	i	97*	1
COc1ccccc1N=Cc1c(C)[nH]n(-c2ccc(C)cc2C)c1=O	i	23	i	3	0
CCOc1ccc(Cl)cc1CNCCCSc1nc(C)cc(C)n1	i	2	i	3	-4
COc1cc(/C=C/C(=O)OCC(=O)Nc2ccc3c(c2)OCCO3)ccc1O	i	31	i	81*	0
O=C(CN1C(=O)NC2(CCCC2)C1=O)Nc1cccc(Cl)c1	i	20	i	-3	-15
Cc1cc2nc(Sc3c([N+](=O)[O-])nc(C)n3Cc3ccccc3)[nH]c2cc1C	i	23	i	97*	8
CC(NCc1ccc(N(C)C)cc1)C1CC2CCC1C2 (centres undefined)	i	19	i	98*	11
COc1cc(-c2nc3ccccn3c2/N=C/c2ccc(F)cc2)ccc1O	i	29	i	95*	10
Cn1c(SCc2cccc([N+](=O)[O-])c2)nc2c(c1=O)SCC2	i	26	i	99*	22
CC(=O)N1C(=O)c2cccc3cccc(c23)C(=O)N1C(C)=O	i	22	i	-12	2
COc1cc(/C=C2\CCCc3c2nc2ccccc2c3C(=O)O)cc(OC)c1O	i	20	i	99*	7
SMILES	CHT inh	AI-2 QS mod	CHT allo act	ALR inh	PREPL inhibitor
Cc1c(/C=N\NC(=O)c2cccc(F)c2)cnn1C	i	7	i	-4	6
Cc1cc(C)cc(NC(=O)C2C3C=CC(O3)C2C(=O)O)c1 (centres undefined)	i	4	i	7	3
O=C(NN=C1CCCC1)c1cccs1	i	7	i	-5	-3
O=C(O)c1cc(-c2ccccc2)nc2nc(N3CCCCC3)sc12	i	15	i	80*	-3
Cc1ccc2nc(-c3ccccc3)cn2c1	i	1	i	38	-10
COc1ccc(C2CC(c3ccccc3)=NN2C(=O)COC(=O)c2nc3nc(C)cc(C)n3n2)cc1 (centres undefined)	i	9	i	3	-5
NS(=O)(=O)c1cc(C(=O)NCC2CCCCC2)ccc1Cl	i	30	i	1	6
NC(=S)Nn1c(-c2ccccc2)nc2ccccc2c1=O	i	4	i	7	1
O=S(=O)(c1cnc[nH]1)N1CCN(c2ccc(Cl)cc2)CC1	i	15	i	.	-5
COc1ccc(C(=O)O)cc1S(=O)(=O)Nc1ccc(N2CCCCC2)cc1	.	.	.	96*	10
O=C(NCc1n[nH]c(=S)n1-c1cccc(Cl)c1)c1ccc(S(=O)(=O)N2CCCC2)cc1	i	1	i	94*	-2
Cc1ccc(OCC(O)CN2CCOCC2)cc1C (centres undefined)	i	2	i	-2	2
Cc1nnc(SCC(=O)c2ccc(Cl)cc2)s1	i	21	i	64	8
COc1ccc(NC(=O)c2cc(=O)[nH]c3ccccc23)cc1	i	15	i	-3	15
COCCNC(=S)NCc1ccc2[nH]c3c(c2c1)CCCC3	i	19	i	94*	15
NC(=O)Nc1ccc(Cl)cc1	i	10	i	-4	-3
O=C(NNS(=O)(=O)c1ccccc1)c1ccc(S(=O)(=O)N2CCCCC2)cc1	i	-96*	i	30	-3
CCOC(=O)/C=C1\Nc2ccccc2OC1=O	i	37	i	93*	17
Cc1csc(=N)n1-c1ccc(Cl)cc1	i	10	i	96*	22
CSC(=Nc1ccccc1)C1=C(O)COC1=O	i	11	i	97*	-6
O=C(NCCCN1CCOCC1)C(=O)NCc1ccccc1Cl	i	10	i	-1	10
COc1cc(CNCc2ccccn2)ccc1OCc1ccc(Cl)c(Cl)c1	i	35	i	-12	49*
CCN(CCNC(=O)C1CCCN(S(=O)(=O)c2cnc[nH]2)C1)c1ccccc1 (centres undefined)	i	25	i	98*	0
CCOC(=O)c1ccc(N2C(=O)CC(SCC(=O)Nc3ccc(S(N)(=O)=O)cc3)C2=O)cc1 (centres undefined)	i	58	i	99*	-9
CC1CCCCC1NC(=O)c1ccncc1 (centres undefined)	i	-10	i	-2	-2
CC(=O)N1[C@H](Cc2ccccc2)C=C[C@]1(C)C(=O)NCCc1c[nH]c2ccccc12	i	11	i	99*	-12
COc1ccc(-n2c(-c3ccco3)n[nH]c2=S)cc1	i	25	i	95*	3
CCOc1ccc(N=Nc2c(N)[nH][nH]c2=O)cc1	i	23	i	99*	9
CC(C)n1c(NCc2ccc(N(C)C)cc2)nc2ccccc21	i	11	i	93*	7
Cc1c(/C=C2\NC(=O)NC2=O)c2ccccc2n1C	i	27	i	98*	3

Screening results: PubChem BioAssay, several laboratories
